ELG1 genotox: genotoxicity induction in ELG1-luciferase HEK293T cells | HEK293T ELG1-luciferase reporter, luminescence, 16 h | Potency, µM (series often up to 46 µM), usual class: activators | 330,000 tested, 1.3% active; note: nearly all actives have a fitted effect of over 60% in size
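After overnight (16 hr) compound treatment at 37 °C, ELG1-luciferase HEK293T cells were lysed with ONE-Glo; luminescence quantified 30 min later at room temperature.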
NPC1 prom act: activators of NPC1 promoter; 320,000 tested, 2.4% active; Huh7 NPC1 promoter luciferase reporter, 24 h; Potency, µM (highest dose often 9.22 µM), hits mostly activators; note: nearly all actives have a fitted effect of over 60% in size
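Quantitative HTS used a cell-based reporter: Huh7 cells stably bearing the NPC1 promoter upstream of luciferase were treated with compounds for 24 h, and promoter activation was read as luminescence.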
SMN2 splice up: SMN2 splice variant enhancement | HEK293 SMN2-luciferase splicing reporter, luminescence, 30-36 h | Potency, µM (series often up to 46.1 µM), hits mostly activators | 210,000 tested, 2.8% active | AID 1458; note: nearly all actives have a fitted effect of over 55% in size
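qHTS luciferase splicing reporter: luminescence rises when SMN2 exon 7 is included in transfected HEK293 cells. Compound exposure lasted 30-36 h at 37C, with 4.5 mM final sodium butyrate as control, followed by a ONE-Glo read.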
Rab9 promoter act: Rab9 promoter activation | Huh7 Rab9 promoter-luciferase reporter, luminescence, 24 h | Potency, µM (titrated, usually from 9.22 µM), usual class: activators | 320,000 tested, 2.8% active; note: nearly all actives have a fitted effect of over 60% in size
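Cells were plated at 1500 per well in reduced-serum medium with 10% FBS and left 2 h. Compound in DMSO was then added for 24 h at 37 °C. Reporter signal was read by luminescence after 10 min with luciferase detection reagent.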
FLuc modulator: firefly luciferase modulation, counter-screen for miR-21 project; P08659; Potency, µM (top dose mostly 57.5 µM), hits mostly inhibitors; 360,000 tested, 6.9% active; purified FLuc, Km substrates, luminescence inhibition; note: nearly all actives have a fitted effect of over 55% in size
Target sequence (P08659 whole entry, looked up): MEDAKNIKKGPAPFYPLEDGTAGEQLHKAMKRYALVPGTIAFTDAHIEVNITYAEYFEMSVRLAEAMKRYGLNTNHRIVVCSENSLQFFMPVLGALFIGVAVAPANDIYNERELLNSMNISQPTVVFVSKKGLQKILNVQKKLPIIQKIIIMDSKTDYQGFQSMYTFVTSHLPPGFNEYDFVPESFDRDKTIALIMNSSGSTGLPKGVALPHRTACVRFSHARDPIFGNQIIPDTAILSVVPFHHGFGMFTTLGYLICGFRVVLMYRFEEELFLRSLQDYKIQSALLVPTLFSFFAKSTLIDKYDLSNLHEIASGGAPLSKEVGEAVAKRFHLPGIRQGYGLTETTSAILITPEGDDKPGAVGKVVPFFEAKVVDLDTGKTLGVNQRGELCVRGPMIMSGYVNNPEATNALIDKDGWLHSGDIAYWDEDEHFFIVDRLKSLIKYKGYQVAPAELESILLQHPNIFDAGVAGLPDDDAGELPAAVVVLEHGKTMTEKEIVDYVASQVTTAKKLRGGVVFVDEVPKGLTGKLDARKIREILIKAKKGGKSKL
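Biochemical qHTS of compounds, final roughly 60 µM downward over six points, against 10 nM purified firefly luciferase using Km concentrations of substrates (10 uM D-luciferin, 10 uM ATP) in Tris acetate pH 7.5 buffer; luminescence output.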
Numbers stand for hits; - = inactive; ? = inconclusive; . = not tested or not shown; [ ] = dose if it differs, or a comment. Shown are actives, neighbours in structure and some others; about 7.4% of the full set was active somewhere. Calls come from the whole dose curve; as a rule, active = well fitted curve in the direction sought with a large enough effect; inconclusive = small, poorly fitted or top-dose-only effect, or another doubt; inactive = no such curve, though single readings can be large; an effect the other way counts as inactive or inconclusive.

SMILES	ELG1 genotox	NPC1 prom act	SMN2 splice up	Rab9 promoter act	FLuc modulator
COc1cccc(C2CC(=O)Nc3c2ccc(C)c3C)c1OC (stereo not given)	.	.	-	.	-
Cc1csc(NC(=O)C2CCCC2)n1	?	-	-	-	-
O=C1NC(=O)/C(=C/c2ccco2)N1	-	-	.	-	-
NNC(=O)c1cc2c(ccc3ccccc32)o1	-	-	-	-	-
Nn1c(SCc2ccccn2)nncc1=O	-	-	-	-	-
O=C1c2ccccc2NC(c2ccc(O)cc2)N1/N=C/c1ccc(O)cc1 (stereo not given)	-	-	-[1.84 µM]	-	-
O=C(/C=C/Nc1ccc(F)c(Cl)c1)c1ccccc1	18µM	?	.	3.5µM	2.4µM
COC(=O)N1C(=O)[C@](c2ccsc2)(C(C)C)N1C(=O)OC	-	-	.	-	-
CC[C@@]1(C(=O)OC)N[C@H](CN(C)C(=O)COc2ccccc2)[C@@H]2C(=O)N(Cc3ccccc3)C(=O)[C@@H]21	-	.	.	.	.
CC1(C)Cc2c(sc(/N=C/N3CCCCCC3)c2C#N)C(C)(C)N1	-	-	-	-	-
CCN(C(=O)Cn1nc(Cc2ccncc2)c2ccccc2c1=O)c1ccc(OC)cc1	.	.	-	.	-
CN(C)S(=O)(=O)c1ccc(C(=O)NCCSc2ccccc2)cc1	10µM	?	-	?	?
N#Cc1c(NC(=O)COC(=O)c2ccc(O)cc2O)sc2c1CCC2	-	-	.	-	-
Cc1nc2cc(-c3cccc(F)c3)nn2c(N2CCN(C(=O)c3ccco3)CC2)c1C	?	-	-	-	17µM
COc1ccc(OC)c(NC(=O)Cn2c(=O)n(Cc3nc(C)no3)c(=O)c3ccccc32)c1	.	.	.	.	-
COc1ccc(/C=C/c2nnc(NC(C)=O)s2)cc1	2.3µM	1.1µM	.	0.13µM	1.9µM
COc1ccc(/C=C/C(=O)/C=C/c2ccc(OC)cc2OC)c(OC)c1	.	.	-	.	.
O=C(Nc1ccc2c(c1)ncn2-c1ccccc1)c1ccco1	?	?	13µM	?	8.5µM
CCOc1cc(/C=N/NC(=O)c2ccccn2)ccc1OC(=O)c1cccs1	?	-	.	-	?
CN(Cc1ccc(F)cc1)C(=O)c1cc(COc2ccc(-n3cncn3)cc2)on1	-	-	.	-	-
Cc1ccc(C(=O)O)cc1NC(=S)NC(=O)Cc1ccccc1	-	-	-	-	-
Fc1ccc2nc(N3CCCC3)sc2c1	?	2.2µM	13µM	?	12µM
Cc1ccc(-c2nnc(NC3CCCC3)s2)cc1	?	0.63µM	.	0.5µM	3µM
Cc1cccc(-c2noc(-c3cc4ccccc4oc3=O)n2)c1	?	3.16µM	?	2.82µM	1.35µM
COCCn1c(C)cc(C(=O)COc2nc3ccccc3nc2C)c1C	-	-	-	-	-
SMILES	ELG1 genotox	NPC1 prom act	SMN2 splice up	Rab9 promoter act	FLuc modulator
N#C/C(=C\c1ccc(OCC(N)=O)cc1)c1ccccc1	?	-	-	-	3.79µM
Cc1ccc(-n2ncc3c(NCCO)ncnc32)cc1Cl	.	.	.	.	6µM
Cc1ccc(-c2cc(C(=O)N/N=C/c3ccc(F)cc3)n[nH]2)o1	-	-	.	-	?
Nc1nc(Nc2ccc(Cl)cc2Cl)nc(C(F)(F)F)n1	18µM	?	?	?	?
O=C(O)c1ccc(/C=N/Nc2ccc(F)cc2F)cc1	?	0.32µM	1.8µM	0.11µM	0.54µM
CN(C)c1ccc(/C=N/NC(=O)c2ccc3c(c2)OCCO3)cc1	?	?	.	?	4.8µM
c1ccc(-c2nc(-c3ccccn3)no2)cc1	?	0.112µM	0.501µM	?	0.536µM
CCOC(=O)C1=C(C)NC(C)=C(C(=O)OCC)C1C(=O)OCC(=O)NCCc1ccccc1	-	.	.	.	.
CN(Cc1ccccc1F)C(=O)c1ccccc1Sc1ccccc1C#N	-	-	.	-	-
Cc1nc2ccc(C(=O)N/N=C/c3ccccc3O)cc2[nH]1	?	?	.	?	12µM
CN=C1S/C(=C/c2cn(CC(=O)OC)c3ccccc23)C(=O)N1C	-	-	.	-	19µM
C/C(=N\NC(=O)c1nnn(-c2nonc2N)c1C(C)C)c1cc(C)sc1C	-	-	.	-	17µM
Cc1ccc2nc(NCc3ccccc3)c(C#N)cc2c1	-	-	.	-	-
Cc1cc(C)cc(OCC(=O)Nc2nc3c(s2)CC(C(C)(C)C)CC3)c1 (stereo not given)	.	.	.	.	12µM
CCN(CC)S(=O)(=O)c1ccc2c(c1)nc(CN(C)C(=O)Nc1ccc(C)c(Cl)c1)n2C	.	.	.	.	-
S=C(c1ccc(-c2ccc(Cl)cc2)o1)N1CCCCC1	2.6µM	1.3µM	5µM	1.4µM	1.1µM
